Reference: PubChem BioAssay
Results with a measured potency or affinity are listed apart. Results filed as inconclusive are left out. Values without a mark were called inactive. The rule behind the calls is not given here.

experiment: IGROV1 ovarian cancer cell cytotoxicity, dose response, PAX8 inhibitor project, plate reader, dry powder samples (AID 743043); conditions: series mostly up to 35 µM; activity change, negative = cytotoxicity: at the top concentration;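 note: more negative means fewer viable cells or more cytotoxicity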

| SMILES | activity change, negative = cytotoxicity [%] |
| --- | --- |
| C[C@@H]1CN([C@H](C)CO)C(=O)c2cc(NC(=O)Nc3ccc(C(F)(F)F)cc3)ccc2O[C@@H](C)CCCCO[C@H]1CN(C)C(=O)Nc1ccc(F)cc1 | 20.4 |
| Cc1ccc(S(=O)(=O)Nc2ccc3c(c2)C(=O)N([C@@H](C)CO)C[C@H](C)[C@@H](CN(C)C(=O)Nc2ccc(C(F)(F)F)cc2)OCCCC[C@H](C)O3)cc1 | 13.2 |
| Cc1cccc(-c2ccc([C@H]3[C@H](CO)N4CCCCN(S(=O)(=O)c5ccccc5C)C[C@@H]34)cc2)c1 | 0.196 |
| C[C@@H]1CN([C@H](C)CO)C(=O)c2cc(NC(=O)Nc3ccc(F)cc3)ccc2O[C@@H](C)CCCCO[C@H]1CN(C)Cc1ccc(Cl)c(Cl)c1 | 12.7 |
| O=C(Nc1cccc(F)c1)N1CCCCN2[C@@H](CO)[C@@H](c3ccc(-c4ccncc4)cc3)[C@@H]2C1 | 8.45 |
| C[C@@H]1CCCCO[C@H](CN(C)C)[C@H](C)CN([C@H](C)CO)C(=O)c2cc(NC(=O)Nc3cccc4ccccc34)ccc2O1 | 14.5 |
| C[C@@H]1CN([C@@H](C)CO)C(=O)c2cc(NC(=O)c3ccccc3)ccc2O[C@@H](C)CCCCO[C@H]1CN(C)Cc1ccc(C(F)(F)F)cc1 | -36.2 |
| C[C@@H]1CCCCO[C@H](CN(C)Cc2ccc(C(F)(F)F)cc2)[C@@H](C)CN([C@@H](C)CO)C(=O)c2cc(NS(=O)(=O)c3ccccc3)ccc2O1 | 5.91 |
| O=C(Nc1ccc(C(F)(F)F)cc1)N1C[C@@H]2N[C@H](C1)C2c1ccc(-c2ccccc2)cc1 (stereo partly specified) | 12.2 |
| O=C(C[C@@H]1CC[C@H]2[C@@H](COC[C@@H](O)CN2Cc2cccc(C(F)(F)F)c2)O1)NCc1ccc(F)cc1 | 21.4 |
| C[C@@H]1CN([C@H](C)CO)C(=O)c2cc(NC(=O)Nc3ccc(F)cc3)ccc2O[C@@H](C)CCCCO[C@H]1CN(C)C(=O)Nc1ccc(F)cc1 | -0.211 |
| O=S(=O)(c1ccc(F)cc1)N1C[C@H]2[C@@H](c3ccccc31)[C@H](CO)N2Cc1ccccc1Cl | 23.3 |
| C[C@@H]1CN([C@@H](C)CO)S(=O)(=O)c2ccc(C#C[C@@H](C)O)cc2O[C@@H]1CN(C)Cc1ccc(-c2ccccc2)cc1 | -6.03 |
| C[C@H]1CN([C@@H](C)CO)C(=O)CCCn2nncc2CO[C@@H]1CN(C)C(=O)Nc1ccc(-c2cccs2)cc1 | -6.83 |
| Cc1ccc(S(=O)(=O)Nc2cccc3c2O[C@@H](CN(C)C(=O)Nc2ccc(C(F)(F)F)cc2)[C@@H](C)CN([C@H](C)CO)C3=O)cc1 | 14.4 |
| COc1ccc(CN2[C@H](CO)[C@H]3c4ccccc4NC[C@H]32)cc1 | -21.8 |
| CCCN1[C@H](C(=O)N2CCOCC2)[C@@H](CO)[C@@H]2Cn3c(ccc(/C=C/c4ccccc4)c3=O)[C@@H]21 | 8.68 |
| O=C(C[C@@H]1C[C@H]2c3cc(NC(=O)C4CCOCC4)ccc3O[C@H]2[C@H](CO)O1)NCc1ccc(Oc2ccccc2)cc1 | 14.1 |
| C[C@@H]1CN([C@H](C)CO)C(=O)c2cc(NC(=O)c3ccncc3)ccc2O[C@@H](C)CCCCO[C@H]1CN(C)Cc1ccc(C(F)(F)F)cc1 | -2.3 |
| Cc1cccc(-c2ccc([C@H]3[C@@H](CO)N4CCCCN(S(=O)(=O)c5cccc(C)c5)C[C@@H]34)cc2)c1 | -4.51 |
| C[C@@H]1CN([C@H](C)CO)C(=O)c2cc(NS(=O)(=O)c3ccc(F)cc3)ccc2O[C@@H]1CN(C)Cc1ccc(C(F)(F)F)cc1 | 9.8 |
| C[C@@H]1CN([C@H](C)CO)C(=O)c2c(c3ccccc3n2C)-c2ccccc2CO[C@@H]1CN(C)S(=O)(=O)c1ccc(C(F)(F)F)cc1 | -9.3 |
| C[C@@H]1CCCCO[C@@H](CN(C)S(=O)(=O)c2ccc(Cl)cc2)[C@H](C)CN([C@@H](C)CO)C(=O)c2cc(NS(=O)(=O)c3ccc(Cl)cc3)ccc2O1 | -19.4 |
| C[C@H](CO)N1C[C@H](C)[C@H](CN(C)S(=O)(=O)c2cccs2)OCCCC[C@H](C)Oc2ccc(NC(=O)NC3CCCCC3)cc2C1=O | -10 |
| Cc1ccc(S(=O)(=O)Nc2ccc3c(c2)C(=O)N([C@@H](C)CO)C[C@H](C)[C@@H](CN(C)Cc2ccc(Cl)c(Cl)c2)OCCCC[C@@H](C)O3)cc1 | -0.927 |
| C[C@@H]1CCCCO[C@@H](CN(C)Cc2ccc(Cl)c(Cl)c2)[C@H](C)CN([C@H](C)CO)C(=O)c2cc(NS(=O)(=O)c3ccc(F)cc3)ccc2O1 | -1.49 |
